# The list is not random: actives were taken first. Their share in the collection is about 12%.
# ROMK mod – modulates human ROMK potassium channel activity | hit rate 2% among 130,000 | B-score at 10 µM | P48048 | AID 1918 | Tet-inducible ROMK, thallium flux fluorescence; actives lie on both sides;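 active = signal ratio slope over the read window, or its plate-corrected B-score, at least 3 SD from the plate mean, either direction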;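 also: B-score of the F/F0 ratio slope over 7 to 12 s after thallium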
# Target sequence (P48048 whole entry, looked up): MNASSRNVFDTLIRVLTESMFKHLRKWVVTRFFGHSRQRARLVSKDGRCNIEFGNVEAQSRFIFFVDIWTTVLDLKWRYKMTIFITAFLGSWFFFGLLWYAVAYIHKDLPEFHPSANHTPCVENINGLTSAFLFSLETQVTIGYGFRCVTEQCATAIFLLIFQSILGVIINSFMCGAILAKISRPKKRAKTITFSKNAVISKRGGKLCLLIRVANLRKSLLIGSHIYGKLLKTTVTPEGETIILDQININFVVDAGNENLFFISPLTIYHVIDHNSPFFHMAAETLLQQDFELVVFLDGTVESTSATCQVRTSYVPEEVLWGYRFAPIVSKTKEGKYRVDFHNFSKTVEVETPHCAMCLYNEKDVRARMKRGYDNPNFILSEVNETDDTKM
# L major viab – Leishmania major promastigote growth inhibition. Leishmania major promastigotes, resazurin fluorescence viability. inhibition, % at 10 µM. hit rate 9% among 200,000. AID 1063; in the data active = inhibition above about 50%;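 also: promastigotes grown with compound for 44 hours at 28 °C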
# INS promoter inh – TRM-6 insulin promoter activity inhibition | TRM-6 cells (human fetal islet line), insulin promoter-eGFP reporter, imaging; reporter expression induced with tamoxifen | inhibition, % at 2 µM | hit rate 0.9% among 130,000 | AID 1273;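 active = inhibition above the mean plus 3 SD, with well images judged a real hit on visual review, cut at about 60% in these data, passing the limit was not always enough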
# WT yeast gro inh – growth inhibition of WT yeast, mitochondrial fusion screen. mitochondrial fusion phenotypic screen, WT strain. inhibition, % at 10 µM. hit rate 2.1% among 190,000. AID 1362; in the data active = inhibition above about 58%; tested in S. cerevisiae
# Insulin prom up – MIN6 insulin promoter up-regulation | MIN6 insulin promoter-GFP reporter, high-content imaging; active compounds read high | z-score at 5 µM | hit rate 0.3% among 190,000 | AID 1625;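 active = z-score above 3 at 5 µM with at least 500 cells counted in the well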
# Cl transport mod – modulates chloride dependent transport by human KCC2 | Q9H2X9 | KCC2 cells, thallium flux FluoZin-2 fluorescence | B-score of Tl+ flux slope (higher = more flux/activation; lower = inhibition) at 10 µM | hit rate 2.2% among 190,000 | AID 1456;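 active = thallium flux slope and its plate-corrected score both differing from the plate sample mean at a set confidence after two filtering rounds, in either direction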;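 also: slope of fluorescence scaled to starting intensity during 10 to 20 s after thallium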
# * hit, by the source's call; ? = inconclusive; . = not tested or not shown.
SMILES,ROMK mod,L major viab,INS promoter inh,WT yeast gro inh,Insulin prom up,Cl transport mod
C(=C\c1ccccc1)/C=N/Nc1nc2ccccc2[nH]1,.,37,.,53,-1.1,-0.28
COc1ccc(C(C)=O)cc1CSc1nnnn1-c1ccc(O)cc1,.,.,.,.,0.01,-1.3
Cc1cc(=O)oc2cc(OCc3ccc(S(=O)(=O)N4CCOCC4)cc3)ccc12,.,80*,55,14,-0.83,.
O=S(=O)(Nc1cccc(-c2cn3cccnc3n2)c1)c1ccc(F)cc1,-0.96,71*,-28,1,-0.89,-0.23
O=C1CC(NCCN2CCOCC2)C(=O)N1Cc1ccc(N2CCCC2=O)cc1 (stereo not given),0.34,-5,-85,0,1.1,.
Cc1ccc(CNc2ccc(O)cc2)cc1,-0.96,99*,16,27,-0.16,0.65
CCCOc1ccc(C(=O)C(CN2CCCC2)c2ccccc2)cc1 (stereo not given),-1.7,100*,?,32,-3.5,-2.1
CCC(C)N1CC(C(=O)NC2CCCCC2)CC1=O (stereo not given),.,-6,.,1,-0.33,-0.7
COc1ccccc1C(=O)Nc1ccc(C)cc1C(=O)c1ccccc1,.,6,.,45,-0.11,-0.86
Cc1cc(Oc2ccc(C(C)(C)C)cc2)nc(N2CCOCC2)n1,-0.4,-1,-19,75*,-0.72,-0.025
CC12CCC(C(=O)NCc3ccccc3Cl)(CC1=O)C2(C)C (stereo not given),1.4,-1,-95,-24,.,0.16
O=C1N(CN2C(=O)C3(OCCO3)c3ccccc32)c2ccccc2C12OCCO2,.,5,.,17,0.27,1.3
CCOc1ccc(-c2csc(NC(=O)CSCC(=O)O)n2)c2ccccc12,0.045,-11,-45,-6,0.29,-2.4
COc1ccc(NC(=O)C(Sc2nnc(-c3ccncc3)n2-c2ccccc2C)c2ccccc2)cc1Cl (stereo not given),-0.65,99*,-62,-12,-0.48,-0.29
Cc1nc(Nc2ccncc2)c2oc3ccccc3c2n1,-0.33,23,19,.,-0.51,.
COc1ccc2nc(N=Nc3ccc(O)c4ccccc34)sc2c1,.,98*,.,42,.,18*
C=C(C(=O)c1ccccc1)C(C)C(=C)C(=O)c1ccccc1,.,100*,.,51,0.3,0.2
COc1cccc(OC)c1OCC(C)CNCC1CCCO1 (stereo not given),-0.91,85*,-25,-20,0.52,-0.73
COc1ccc(/C=N/NC(=O)C2c3ccccc3-c3ccccc32)cc1,0.29,6,-25,-5,-0.09,-0.096
Cc1cc(C(=O)CN2CCC(C)CC2)c(C)n1-c1ccc(F)cc1,.,91*,.,30,0.18,-0.66
Cc1cccc(C(=O)NNS(=O)(=O)c2ccccc2)c1O,-0.073,-19,-40,-24,-0.04,0.047
Cc1ccc(-n2nnnc2SCC(=O)Nc2cccc(NC(=O)c3ccco3)c2)cc1C,-0.53,66*,-79,-10,0.04,.
CNCc1ccc(OCc2ccccc2)c(OC)c1,-0.013,80*,.,-1,-0.08,.
COc1ccc(-c2c3c(=O)n(C)c(=O)n(C)c3cn2Cc2ccccn2)cc1,0.71,-6,7,-10,0.3,.
CN(C(=O)c1ccc(OC2CCN(C(=O)c3cccnc3)CC2)cc1)C1CCCCC1,.,-4,.,-9,0.16,-0.3
CC1CC1C(=O)Nc1ccc(-c2ccccc2)cc1 (stereo not given),0.014,51*,-24,-12,0.87,-1.4
C(=C\c1ccccc1)/CN1CCN(Cc2nc(Cc3ccccc3)no2)CC1,-2.1,80*,.,21,0.2,-1.2
O=C(NC(Cc1ccccc1)C(=O)O)/C(=C\c1ccc(F)cc1)NC(=O)c1ccccc1 (stereo not given),.,5,0,-5,0.01,.
c1ccc(OCCN2CCN(Cc3nc(-c4ccc5c(c4)OCO5)no3)CC2)cc1,-0.76,68*,.,14,-0.07,.
COCCN(C(=O)Cc1cccs1)C(C(=O)NCc1ccc(OC)cc1)c1ccccc1 (stereo not given),.,2,-50,99*,1.5,.

# Screens as filed in PubChem.
